Inconclusive results are not listed. Entries that show only a call come without a potency. Activity calls are given as the source filed them. Calls follow the shape of the dose curve; as a rule, active = well fitted inhibition curve with a large enough effect; inconclusive = small, poorly fitted or top-dose-only effect; inactive = flat fitted curve, though single readings scatter. Where a SMILES comes first, the peptide text is derived from it. [ ]: non-standard residue; d: D form. ξ: configuration not given here. ξPhe(βξ-Me) = CC(c1ccccc1)C(N)C(=O)O; GABA = NCCCC(=O)O
Potency is read from the fitted curve at half-maximal effect.

The test is described as follows: P-glycoprotein substrates identified in KB-8-5-11 adenocarcinoma cell line, qHTS therapeutic library screen (AID 1346987). Also: nearly all actives have a fitted effect of over 65% in size. As to conditions: KB-8-5-11 (P-gp overexpressing) viability, CellTiter-Glo, 72 h; series mostly up to 44.5 µM. In outline:
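Compounds are pinned in dose-response onto KB-8-5-11 cells (500 cells/well, colchicine-free medium) and left 72 h at 37 degree C. CellTiter-Glo luminescence then yields AC50 values.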
(In general: qHTS replaces the single test concentration by a dilution series.)
On to `C=CC1(C)CC(O)C2(CCC3C(C)(C(=O)O)CCCC3(C)C2=O)C1` (stereo not given), for which the Potency entry was “inactive”.
Consider `O=C(/C=C/c1c(C(=O)O)[nH]c2cc(Cl)cc(Cl)c12)Nc1ccccc1`, for which the Potency result was “inactive”.
On the same count and under the same terms, to `O=C(c1ccc(C#Cc2cccc(F)c2)cn1)N1CC2CC2C1` (stereo not given) belongs “inactive”.
On to `CC1(CO)CC[C@]2(C(=O)O[C@@H]3O[C@H](CO)[C@@H](O)[C@H](O)[C@H]3O)CC[C@]3(C)C(=CCC4[C@@]5(C)C[C@H](O)[C@H](O[C@@H]6OC[C@@H](O)[C@H](O)[C@H]6O)[C@@](C)(CO)C5CC[C@]43C)C2C1` (stereo not given in full), for which the outcome is “inactive [at 9.29 µM]”.
Take `O=C(C1CC1)N1CC[C@@H](Cc2n[nH]c(=O)n2-c2ccc(-c3ccc4occc4c3)cc2)C1`: the Potency entry was “inactive”.
Turning to `CC(=O)O[C@@H]1[C@H](O[C@@H]2OC[C@](O)(CO)[C@H]2O)[C@@H](O[C@@H]2O[C@@H](C)[C@H](O)[C@@H](O)[C@H]2O)[C@H](OC(=O)[C@]23CCC(C)(C)C[C@H]2C2=CCC4[C@@]5(C)C[C@H](O)[C@H](O[C@@H]6O[C@H](C(=O)O)[C@@H](O)[C@H](O)[C@H]6O)[C@@](C)(C(=O)O)C5CC[C@@]4(C)[C@]2(C)CC3)O[C@@H]1C` (stereo not given in full), the activity change, negative = cytotoxicity was 1.88% [at 9.29 µM] (inactive).
Take `CC(C)(O)/C=C1/C(=O)C(C)(C)C(=O)C(C)(C)C1(O)O[C@@H]1O[C@H](COC(=O)c2cc(O)c(O)c(O)c2)[C@@H](O)[C@H](O)[C@H]1O` (stereo not given in full): the Potency result was “inactive”.
Still for that read-out and setting: for `C[C@@H]1C[C@H](O[C@@H]2O[C@H](CO[C@@H]3OC[C@](O)(CO)[C@H]3O)[C@@H](O)[C@H](O)[C@H]2O)CC(C)(C)[C@H]1/C=C/[C@@H](C)O` the value was “inactive”.
Take `O=C(NC[C@H](O)CN1CCc2ccccc2C1)c1cc(NC2COC2)ncn1`: the Potency entry is “inactive”.
On the same count and under the same terms, for `CC1CC(O)CC(C)(C)C1(O)CCO` (stereo not given) the value was “inactive”.
For `C[C@@H]1O[C@@H](O[C@H]2[C@H](OC(C#N)c3ccc(O)cc3)O[C@H](CO)[C@@H](O)[C@@H]2O)[C@H](O)[C@H](O)[C@H]1O` (stereo not given in full), the Potency result is “inactive”.
With `CC1=C(CC(=O)O)c2cc(F)ccc2C1=Cc1ccc(S(C)(=O)=O)cc1`, the Potency result is “inactive”.
With `C[C@@H]1O[C@@H](O[C@H]2[C@H](OC(=O)C34CCC(C)(C)CC3C3=CCC5C6(C)CC(O)C(O[C@@H]7O[C@H](CO)[C@@H](O)[C@H](O)[C@H]7O)C(C)(C(=O)O)C6CCC5(C)C3(CO)CC4)O[C@H](C)[C@H](O)[C@@H]2O)[C@H](O)[C@H](O)[C@H]1O[C@@H]1OC[C@@H](O)[C@H](O)[C@H]1O` (stereo not given in full), the outcome was “inactive [at 9.29 µM]”.
`CCN[C@@H]1C[C@H](N)[C@@H](O[C@H]2OC(CN)=CC[C@H]2N)[C@H](O)[C@H]1O[C@H]1OC[C@](C)(O)[C@H](NC)[C@H]1O`: the Potency entry is “inactive”.
`CC1(C)C(=O)N2c3ccccc3[C@]3(CC(n4cnc5ccccc5c4=O)C(=O)O3)[C@H]2N1O` (stereo not given in full): the Potency entry is “inactive”.
Same read-out and setting: to `CC(C#N)C(C)O[C@@H]1O[C@H](CO)[C@@H](O)[C@H](O)[C@H]1O` (stereo not given in full) belongs “inactive”; to `Nc1nonc1C(=Nc1ccc(F)c(Cl)c1)NO`, “inactive”.
Still for that read-out and setting: to `C=C1C2=CC(O)C(C)C1(C)CC/C(C)=C/CCC1(C)OC1C2=O` (stereo not given) belongs “inactive”; to `Cc1c(-c2ccnn2C)cc(C(=O)NCc2ccc(S(C)(=O)=O)cn2)c(=O)n1-c1cccc(C(F)(F)F)c1`, “inactive”; to `Clc1ccc2c(c1)C1=NCCN1c1c(-c3noc(C4CC4)n3)ncn1-2`, “inactive”.
The same measure, in the same setting: to `CC1CCC2(O1)C(C)(C)CC(O[C@@H]1O[C@H](CO[C@@H]3OC[C@](O)(CO)[C@H]3O)[C@@H](O)[C@H](O)[C@H]1O)CC2(C)O` (stereo not given in full) belongs “inactive”; to `CCC(CCO[C@@H]1O[C@H](CO[C@H]2OC[C@](O)(CO)[C@H]2O)[C@@H](O)[C@H](O)[C@H]1O)C(C)(C)O` (stereo not given in full), “inactive”.
For the compound `CC1(C)CC[C@]2(C(=O)O)CC[C@]3(C)C(=CCC4[C@@]5(C)CC[C@H](O[C@@H]6O[C@H](C(=O)O)[C@@H](O)[C@H](O)[C@H]6O)C(C)(CO)C5CC[C@]43C)C2C1` (stereo not given in full), the Potency entry was “inactive”.
On the same count and under the same terms, to `O=C1N(CC2CCCCN2)CCN1c1ccccc1` (stereo not given) belongs “inactive”; to `Cc1cc(N2CCCCC2)nc2ccccc12`, “inactive”.
Still for that read-out and setting: to `CC1CCC2C(C(=O)O)=CC3C(O)C(C)(C)CC123` (stereo not given) belongs “inactive”; to `Cc1nc2c(-c3cnc(N)nc3)nc(N3CCOCC3)nc2n1C(C)C`, 259 nM (active).
Same read-out and setting: to `O=C1NC(=Nc2ccccc2F)S/C1=C\c1ccc(C(=O)O)cc1` belongs “inactive”; to `COCCN(C)Cc1ccc2nc3sc(C(=O)N(C)C4CCCCC4)cn3c2c1`, “inactive”.
Take `CC(=O)O[C@@H]1C[C@]2(C)[C@@]3(CCC4[C@@]5(C)CC[C@H](O[C@@H]6O[C@H](C(=O)O)[C@@H](O)[C@H](O[C@@H]7O[C@H](CO)[C@H](O)[C@H](O)[C@H]7O[C@@H]7O[C@@H](C)[C@H](O)[C@@H](O)[C@H]7O[C@@H]7OC[C@](O)(CO)[C@H]7O)[C@H]6O[C@@H]6O[C@H](CO)[C@H](O)[C@H](O)[C@H]6O)C(C)(C)C5CC[C@]42C)O[C@@H](O)[C@]12C3CC(C)(C)[C@@H](OC(=O)/C=C/c1ccc(O)c(O)c1)[C@@H]2OC(=O)/C=C/c1ccccc1` (stereo not given in full): the outcome is “inactive [at 9.29 µM]”.
As to `CC(=O)NCCCCn1c2c(c3ccccc31)C(=O)NCC2`, the Potency entry was “inactive”.
Same read-out and setting: for `O=C(O[C@@H]1O[C@H](CO)[C@@H](O)[C@H](O)[C@H]1O)c1c(O)cc(O)cc1/C=C/c1ccccc1` the value was “inactive”; for `CCC(=O)N[C@@H]1Cc2ccccc2[C@H](c2ccccc2)C1`, “inactive”; for `CCC(NC(=O)CC(NC(=O)C(CO)NC(=O)C(CC)NC(=O)c1ccc[nH]1)c1ccccc1)C(=O)O` (stereo not given), “inactive”.
Consider `CC(CCC1(O)OC2CC3C4CCC5CC(O[C@@H]6O[C@H](CO)[C@@H](O)[C@H](O)[C@H]6O[C@@H]6OC[C@@H](O)[C@H](O)[C@H]6O)C(O)CC5(C)C4CCC3(C)C2C1C)CO[C@@H]1O[C@H](CO)[C@@H](O)[C@H](O)[C@H]1O` (stereo not given in full), for which the outcome was “inactive [at 9.29 µM]”.
Consider `OC[C@H]1O[C@@H](OC(CCCCc2ccc(O)cc2)CCc2ccc(O)cc2)[C@H](O[C@@H]2OC[C@](O)(CO)[C@H]2O)[C@@H](O)[C@@H]1O` (stereo not given in full), for which the Potency entry is “inactive”.
On the same count and under the same terms, to `COc1cc(COC2OC(CO)C(O)C(O)C2O)cc(OC)c1O` (stereo not given) belongs “inactive”.
On the same count and under the same terms, to `CC(C)CC1NC(=O)C(C(C)c2ccccc2)NC(=O)C(C(C)C)NC(=O)C(C)NC(=O)CCCNC(=O)C(Cc2c[nH]c3ccccc23)NC(=O)C(C)NC1=O` (stereo not drawn) (cyclo([GABA]AV[ξPhe(βξ-Me)]LAW); configuration not given here) belongs “inactive”; to `N#CC1C(=O)Nc2scc(-c3ccc(-c4ccccc4O)cc3)c2C1=O` (stereo not given), “inactive”; to `C=C1[C@H]2CC[C@]3(O)[C@@](CC[C@@H]4[C@](C)(C(=O)O)CCC[C@]43C)(C2)[C@H]1OC(=O)/C(C)=C\C`, “inactive”.

For the origin of these results see PubChem BioAssay (NCATS).
